# Shown are actives, neighbours in structure and some others; about 19% of the full set was active somewhere.
# HT1080-NT tox: qHTS for induction of synthetic lethality in tumor cells producing 2HG: qHTS for the HT-1080-NT fibrosarcoma cell line. Potency, µM (top dose mostly 46.1 µM), inactives show top-dose activity, negative = less viability, actives largely listed as cytotoxic. hit rate 1.6% among 360,000. HT-1080-NT fibrosarcoma viability, CellTiter-Glo ATP luminescence, 48 h;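 note: NT is the 2HG producing partner of a matched IDH1 knockdown line; 0% = DMSO-treated cells and -100% = media-only wells without cells; nearly all actives have a fitted effect of over 55% in size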
#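 Toxicity toward the 2HG-producing NT line was scored as %Activity, normalised to DMSO and no-cell wells, from CellTiter-Glo luminescence after 48 hours' treatment.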
# KB-V1 cytotox: qHTS assay for MDR1-selective chemotherapeutics: Primary screen using the drug-selected MDR subline cells KB-V1. KB-V1 MDR cells viability, CellTiter-Glo, 72 h. Potency, µM (doses to about 46.1 µM), hits mostly cytotoxic. hit rate 3.4% among 400,000. AID 1347076, 2019; note: nearly all actives have a fitted effect of over 60% in size
#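 Drug-selected KB-V1 cells, grown in DMEM lacking phenol red with 10% FBS, receive compound titrations; after three days at 37 degrees C, surviving cell ATP is quantified by CellTiter-Glo luminescence and responses normalized and curve-fitted.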
# KB-3-1 tox: qHTS assay for MDR1-selective chemotherapeutics: Primary screen using the parental adenocarcinoma cell KB-3-1 | KB-3-1 viability, CellTiter-Glo ATP luminescence, 72 h | Potency, µM (top dose mostly 46.1 µM), usual class: cytotoxic | hit rate 1.4% among 400,000 | AID 1347075, 2019; note: nearly all actives have a fitted effect of over 60% in size
#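 Parental KB-3-1 adenocarcinoma cells in phenol-red-free DMEM with 10% FBS were pin-treated with compounds at several concentrations, incubated 72 h at 37 °C, and viability read by CellTiter-Glo luminescence; concentration-effect curves were fitted after normalization.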
# TDP1 cell CPT: qHTS for Inhibitors of human tyrosyl-DNA phosphodiesterase 1 (TDP1): qHTS in cells in presence of CPT. chicken DT40 Tdp1-/-;hTDP1 cells + 20 nM CPT, ATP luminescence, 48 h. Potency, µM (doses to about 46.2 µM), inactives show top-dose activity change, negative = growth inhibition, actives largely listed as inhibitors. hit rate 12% among 420,000; note: nearly all actives have a fitted effect of over 55% in size
#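 Cell growth measured by CellTiter-Glo luminescence after a minimum 48 h, 37 C compound exposure with 20 nM CPT in Tdp1-knockout DT40 cells stably expressing hTDP1, seeded 400/well; qHTS titration format.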
# DT40 TDP1 no CPT: qHTS for Inhibitors of human tyrosyl-DNA phosphodiesterase 1 (TDP1): qHTS in cells in absence of CPT; Potency, µM (titrated, usually from 46.2 µM), for the others: at the highest dose activity change, negative = growth inhibition, usual class: inhibitors; DT40 Tdp1-/- hTDP1 cells, no CPT, ATP luminescence, 48 h; AID 686978, 2013; hit rate 15% among 420,000; note: nearly all actives have a fitted effect of over 55% in size
#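 Camptothecin absent (DMSO only). Human TDP1-complemented DT40 knockout cells, 400 cells/well, 37 °C for minimum 48 hr; ATP measured via CellTiter-Glo, 30 min dark incubation, luminescence.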
# HT1080 IDH1KD tx: qHTS for induction of synthetic lethality in tumor cells producing 2HG: qHTS for the HT-1080-IDH1KD cell line; HT-1080 IDH1 knockdown viability, ATP luminescence, 48 h; Potency, µM (titrated, usually from 46.1 µM), without a hit: at the highest dose activity, negative = toxicity, hits mostly cytotoxic; hit rate 2% among 360,000;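 note: 0% = DMSO wells and -100% = cell-free medium wells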
#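 % activity derives from luminescence (CellTiter-Glo), normalised to DMSO and no-cell wells. HT-1080-IDH1KD cells, 750/well, had 48 h compound exposure at 37 °C.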
# The depositor's hits bear a star; i = inactive; ? = inconclusive; / = not tested or not shown; [ ] = dose if it differs, or a comment. Calls come from the whole dose curve; as a rule, active = well fitted curve in the direction sought with a large enough effect; inconclusive = small, poorly fitted or top-dose-only effect, or another doubt; inactive = no such curve, though single readings can be large; an effect the other way counts as inactive or inconclusive. Unless noted, % is set by controls: 0 for no effect and ±100 for the full control effect; potency is the fitted concentration of half-maximal effect.
SMILES,HT1080-NT tox,KB-V1 cytotox,KB-3-1 tox,TDP1 cell CPT,DT40 TDP1 no CPT,HT1080 IDH1KD tx
Cc1cccc(CN2CCC(n3nccc3NC(=O)CCCc3ccccc3)CC2)c1,-12%,?,i,?,21µM*,-23%
Cc1ccc(NC(=O)Cn2cc(C(=O)C3CCCCC3)c3ccccc32)c(C)c1,/,?,i,?,?,/
Cc1ccc(-c2noc(CSc3nnc(Cc4ccccc4)n3-c3ccc(Cl)cc3)n2)cc1,?,18µM*,?,-15%,-30%,?
COc1cc(OC)nc(C(NC(=O)C2CCN(Cc3ccc(Oc4ccccc4)cc3)CC2)c2ccccc2C)n1 (stereo unspecified),16µM*,i,i,?,?,?
COCCn1c(=O)[nH]c(=O)c2c1nc(-c1ccc(-c3ccc(Cl)cc3[N+](=O)[O-])o1)n2Cc1ccccc1,?,23µM*,?,16µM*,23µM*,?
CC(C)CC(=O)NCC1(N(C)C)CCCCC1,/,i,i,-15%,-9%,/
Cn1c(/C(C#N)=C/c2ccncc2)nc2ccccc21,-1%,i,i,?,21µM*,3%
Cc1cc(Br)ccc1SCC(=O)OC/C(O)=C(\C#N)c1nc2ccccc2[nH]1,0%,?,?,?,21µM*,0%
O=C(c1cnn2c(C(F)F)cc(-c3ccccc3)nc12)N1CCN2CCCC2C1 (stereo unspecified),-8%,i,i,-3%,4%,-12%
O=C(CCCl)N1c2ccccc2C=Cc2ccccc21,-6%,?,i,?,15µM*,-26%
CC(=O)c1ccc(-n2c(=O)[nH]c(=O)c3c(N)c(C(=O)c4ccc(Cl)cc4)sc32)cc1,21µM*,i,i,?,3.7µM*,23µM*
Cc1nnc(OCc2nc3ccccc3n2C)c2ccccc12,-2%,9.2µM*,?,?,?,1%
O=C1Nc2ccccc2CCc2ccccc21,2%,?,i,2%,-3%,-1%
Cc1ccc(S(=O)(=O)/N=C(/Nc2ccc(O)c(C(=O)O)c2)c2ccccc2)cc1,-13%[9.24 µM],i,i,1%,2%,12%
CC(C)=CCOc1ccc(/C=C/C(=O)c2ccc(OCC=C(C)C)cc2OCC(=O)O)cc1,/,/,/,1%,2%,/
COc1cc(-c2cc(OC)c3c(C)oc(C)c3c(=O)c2)ccc1OC(=O)c1ccccc1C,/,/,/,5.2µM*,8.2µM*,/
COc1cc(NC(=O)C(CC(C)C)NS(=O)(=O)c2ccc3c(c2)CCN3C(C)=O)cc(OC)c1 (stereo unspecified),/,?,i,-25%,3%,/
CCCN1C(=O)/C(=N\OCC(=O)Nc2ccc(C(C)C)cc2)c2ccccc21,-4%,?,i,-15%,?,7%
Cn1cc(/C=C/c2ccc3ccccc3n2)c2ccccc21,/,i,?,11µM*,10µM*,/
Cc1c(C(=O)NCc2ccc3c(c2)OCO3)oc2ccc(S(=O)(=O)N3CCCCCC3)cc12,-14%,i,i,?,?,-1%
CCN(C(=O)c1nn(-c2ccc(OC)c(Cl)c2)c(=O)c2c1c1ccccc1n2C)c1cc(OC)ccc1OC,/,i,i,?,15µM*,/
CC(C)c1ccc(OCC(=O)N(c2ccccn2)C2CCCCC2)cc1,-4%,i,i,?,15µM*,-4%

# Assay outcomes: PubChem, National Center for Advancing Translational Sciences (NCATS)
